NALP3 yeast inh = NALP3 inflammasome inhibitors in reconstituted yeast, primary screen, luminescence, uHTS. 330,000 tested, 0.39% active. inhibition, % at 10 µM. Yeast reconstituted NLRP3/ASC/caspase-1, beta-gal luminescence, 24 h;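 active = inhibition of 50% or more; inactive = inhibition below 50%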;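 note: plate controls were induced DMSO wells for no effect and uninduced yeast grown without galactose for full effect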
PfHsp90 set2 = growth inhibition of PfHsp90-expressing yeast, primary screen, antimalarial PfHsp90 inhibitor project, S. cerevisiae, BacTiter-Glo luminescence, single point, set 2; BacTiter-Glo ATP, 48 h; yeast lacking PDR1 and PDR3 efflux regulators; inhibition, % at 9.4 µM; 310,000 tested, 0.32% active; AID 504621, 2011;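 active = every replicate shows inhibition above about 80%, whatever the replicate mean, limit read from the data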;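 note: 0% = DMSO neutral controls and 100% = 20 µM radicicol positive controls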
tim10-1 inh = growth inhibitors of tim10-1 mutant yeast, primary screen, luminescence, uHTS; S. cerevisiae tim10-1 ts strain growth, BacTiter-Glo, 24 h; inhibition, % at 20 µM; 330,000 tested, 2.2% active;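 active = inhibition of at least 40%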;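 note: mutant grown at 25 °C; 0% = DMSO wells with yeast and 100% = wells holding no yeast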
TIM10 inh = growth inhibitors of isogenic TIM10 control yeast, primary screen, counter-screen for tim10-1 yeast inhibitor project, luminescence, uHTS; S. cerevisiae TIM10 strain growth, BacTiter-Glo luminescence, 24 h; AID 463195, 2010; inhibition, % at 10 µM; 330,000 tested, 1.4% active;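 active = inhibition of 40% or more at the single tested concentration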;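 note: wild-type TIM10 isogenic control strain grown at permissive 25 °C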
tim23-1 inh = growth inhibitors of tim23-1 mutant yeast, primary screen, luminescence, uHTS; inhibition, % at 20 µM; S. cerevisiae tim23-1 growth, BacTiter-Glo luminescence, 24 h; 330,000 tested, 1.3% active; AID 463212, 2010;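 active = growth inhibition of the mutant yeast at or above 50%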;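 note: temperature-sensitive mutant grown at 25 °C; plate controls were DMSO-treated mutant yeast for no effect and medium wells lacking yeast for full effect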
tim10-1 confirm = growth inhibitors of tim10-1 mutant yeast, confirmation, single concentration, luminescence, S. cerevisiae; 7,400 tested, 56% active; inhibition, % at 20 µM; shares compounds with tim10-1 inh; AID 463213, 2010; S. cerevisiae tim10-1 ts strain growth, BacTiter-Glo, 24 h;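 active = inhibition of yeast growth at or above a set limit in either of two repeat tests at 20 µM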;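 note: tim10-1 mutant grown at permissive 25 °C to find synthetic lethal compounds; 0% = DMSO yeast wells and 100% = medium wells without yeast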
TIM10 conf = growth inhibitors of wild-type TIM10 yeast, confirmation, counter-screen for tim10-1 synthetic lethality project, single concentration, luminescence, S. cerevisiae; shares compounds with TIM10 inh; S. cerevisiae tim10 strain growth, BacTiter-Glo luminescence, 24 h; inhibition, % at 10 µM; 4,600 tested, 63% active;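 active = inhibition of yeast growth at or above a set limit in either of two replicates at 10 µM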;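 note: this counterscreen used the strain with wild-type TIM10; 0% = yeast with DMSO and 100% = medium wells lacking yeast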
An asterisk follows results filed as active; . = no result shown. The list is not random: actives were taken first. Their share in the collection is about 3.7%.

SMILES	NALP3 yeast inh	PfHsp90 set2	tim10-1 inh	TIM10 inh	tim23-1 inh	tim10-1 confirm	TIM10 conf
O=C(Nc1ccc(N2CCN(C(=O)c3ccco3)CC2)cc1)c1ccc2c(c1)OCO2	1.9	28.7	11.0	13.1	10.5	.	.
O=S(=O)(NCc1ccccc1)c1ccc(Br)c2nsnc12	17.6	7.8	-4.0	10.4	19.0	.	.
O=C(CN(C(=O)CCC(=O)Nc1ccccn1)C1CCCC1)NCc1ccccc1	-7.8	-11.7	-11.1	4.3	1.0	.	.
CCCCn1c(CCC)nc([N+](=O)[O-])c1Sc1ccc(Cl)cn1	1.3	-21.8	43.9*	49.0*	47.0	40.0*	42.1*
CSc1nnc(Cn2c(=O)sc3ccccc32)n1CCc1ccccc1	-7.5	-1.3	32.3	8.0	27.5	.	.
CCOC(=O)N1CCN(S(=O)(=O)c2ccc(C(=O)N(CCN(CC)CC)c3nc4ccc(C)cc4s3)cc2)CC1	7.6	-22.8	48.0*	40.0	31.3	35.0*	14.0
Cc1occc1-c1nnc(SCc2nnc(-c3ccc(Cl)cc3)o2)n1C	-10.1	-14.2	18.6	1.1	4.2	.	.
C/C(=N/NC(=S)Nc1cccc(C)c1)c1cccc([N+](=O)[O-])c1	18.7	-12.9	51.9*	49.4*	35.9	42.8*	40.6*
Cc1cccc(NC(=S)N/N=C2/CCCCc3ccccc32)c1	42.5	-60.8	51.0*	47.1*	46.1	37.4*	4.2
S=c1[nH]nc(C2CCCCC2)n1/N=C/c1ccncc1	13.5	17.7	12.4	-10.6	-2.7	.	.
CCC(=O)Nc1cccc(C(=O)/C=C/c2ccc(F)cc2)c1	6.6	6.9	47.6*	46.9*	32.1	42.8*	22.1
COc1ccc(CC(=O)N2CCc3ccccc3C2)cc1	30.3	-9.5	17.2	6.1	18.4	.	.
CC1=C/C(=N\OC(=O)/C=C/c2ccccc2)C(C)=CC1=O	1.2	0.7	45.6*	42.7*	37.1	16.0	23.0
C=CCNC(=O)C1CCN(c2cc(C)nc(-c3ccccc3)n2)CC1	10.2	22.2	13.8	6.1	4.7	.	.
Cc1ccc(S(=O)(=O)c2c(C)nn(C(C)(C)C)c2OC(=O)C(C)(C)C)cc1	-0.8	-15.4	31.8	7.5	39.4	.	.
COc1ccc2c(C)nc(Nc3nc(C)c(C)c(=O)[nH]3)nc2c1	12.7	-9.1	71.0*	65.5*	49.1	60.9*	50.4*
Cc1ccc(C)c(NC(=S)N/N=C2\CCc3ccccc32)c1	37.8	-50.7	29.5	36.6	31.2	.	.
O=C1Nc2cc(C(=O)N3CCOCC3)ccc2S/C1=C\c1ccccc1	5.2	1.6	10.0	-11.0	-13.3	.	.
Cn1cccc1/C=C1\CC(C(C)(C)C)C/C(=C\c2cccn2C)C1=O (stereo unspecified)	27.7	.	45.4*	40.7*	39.9	42.8*	41.6*
O=C(COC(=O)c1ccc([N+](=O)[O-])s1)NCc1ccc(F)cc1	18.3	-7.6	45.1*	64.4*	22.6	16.8	-9.4
CCOc1ccc(C(=O)N2CCN(c3cccc(C)c3C)CC2)cc1	4.2	.	45.2*	42.3*	43.4	32.6*	32.5*
C/C(N)=C(/C#N)C(=O)CSc1nc2ccccc2c(=O)n1Cc1ccc(F)cc1	8.8	20.2	-4.6	16.0	36.8	.	.
COc1ccc(N2CCN(C(=O)c3ccc(N4C(=O)NC5CC4(C)Oc4ccccc45)cc3)CC2)cc1 (stereo unspecified)	-5.3	-7.3	10.1	0.8	2.2	.	.
COc1cc(NS(=O)(=O)c2cn(C)cn2)cc(OC)c1	14.6	-5.4	-5.5	7.1	-0.5	.	.
COc1ccc2c(c1)c(=O)c(C(=O)O)c(-c1ccc3c(c1)OCO3)n2C	2.9	21.0	6.5	4.8	-0.6	.	.
SMILES	NALP3 yeast inh	PfHsp90 set2	tim10-1 inh	TIM10 inh	tim23-1 inh	tim10-1 confirm	TIM10 conf
CC(CN1CCOCC1)(NS(=O)(=O)c1ccccc1)c1ccccc1 (stereo unspecified)	16.9	0.0	19.2	25.6	17.9	.	.
C[C@]1(O)CC(=O)C=C[C@H]1Nc1ccccc1	.	24.7	.	.	.	.	.
O=C(CN1C(=O)C2C3C=CC(C3)C2C1=O)Nc1ccc(S(=O)(=O)N2CCCCC2)cc1 (stereo unspecified)	5.3	-16.9	11.4	13.8	-0.2	.	.
COC(=O)[C@@H](Cc1ccccc1)NC(=O)Cn1cc(C)c(=O)[nH]c1=O	.	11.9	.	.	.	.	.
CC/C(=N\NC(=S)Nc1cccc(C)c1)c1ccccc1	44.3	-30.9	59.9*	47.6*	41.6	38.7*	53.5*
Cn1c(=O)c(C(=O)c2ccccc2)nc2ccccc21	9.4	.	5.4	-1.4	10.5	.	.
Cc1cc(N2CCC(C(=O)Nc3ccc(F)cc3)CC2)nc(-c2ccccc2)n1	45.8	-11.0	49.3*	43.1*	11.5	30.2	-8.6
CN(C)C=Nc1ncc2c3ccccc3n(CCN(C)C)c2c1C#N	6.2	-1.0	51.3*	75.8*	44.3	64.0*	74.8*
O=c1[nH]c(/C=C/c2ccccc2OC(F)F)nc2c1cnn2-c1ccccc1	18.8	-13.0	21.3	24.7	14.1	.	.
COc1cc2c(cc1NC(=O)c1ccncc1)oc1ccccc12	40.0	22.2	45.9*	42.2*	-13.8	25.1	47.0*
CCCCNC(=S)N/N=C/c1ccc(C)s1	8.5	-12.9	56.8*	58.4*	38.2	42.5*	53.7*
CCOc1cnn(-c2cc(Oc3ccc(C)cc3)ncn2)c(=O)c1Cl	26.4	25.7	15.5	14.1	16.6	.	.
O=C(/C=C/c1cccc([N+](=O)[O-])c1)n1cnc2ccccc21	49.3	14.0	46.2*	45.1*	47.5	42.9*	38.8*
Cc1cc(Br)c2c(c1)/C(=C/C(=O)c1cccs1)C(=O)N2	1.4	87.8*	47.4*	49.9*	42.1	33.9*	68.1*
CCCCCCCCCOC(=O)C(CC(=O)O)N1CCOCC1 (stereo unspecified)	19.7	0.9	42.5*	50.5*	43.5	37.3*	44.0*
O=C(COC(=O)c1cc(S(=O)(=O)N2CCCC2)ccc1O)NCCc1ccccc1	8.8	32.5	0.1	-0.3	7.0	.	.
Cc1cc(C)c2cc3c(N)c(C(=O)N4CCc5ccccc5C4)sc3nc2c1	5.8	-10.0	27.8	23.6	27.8	.	.

Source: PubChem BioAssay (several laboratories)
